# Screening data as filed in PubChem.
# Most compounds without a hit are left out; they make up all but 3.2% or so of the library.
# TRb SRC2 PPI: inhibitors of human thyroid hormone receptor beta-SRC2 interaction; TRbeta-SRC2 peptide binding, fluorescence polarization; receptor liganded with 1 µM T3; Potency, µM (highest dose often 106 µM), for inactives: at the top dose activity change, negative = inhibition, actives largely listed as inhibitors; 280,000 compounds, 0.065% hits;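 note: plate controls were bound peptide for no effect and peptide without receptor for full effect; nearly all actives have a fitted effect of over 50% in size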
#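 A fluorescence polarization screen tested compounds at multiple concentrations against complex formation between 0.6 uM TRb ligand-binding domain and 20 nM Texas Red SRC2 peptide, with 1 uM T3 present; readout after 5 hr.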
# RGS12 GoLoco inh: blocks human Gai1 binding to RGS12 GoLoco peptide, red readout; Potency, µM (highest dose often 61.6 µM), for inactives: at the highest dose activity, negative = inhibition, hits mostly inhibitors; 230,000 compounds, 0.44% hits; AID 880; Gai1:RGS12 GoLoco peptide FP, rhodamine, 10 min; active = well fitted inhibition curve with a large enough effect, not every such curve was filed as active; inactive = no such curve, though single readings can be large or run the other way; note: nearly all actives have a fitted effect of over 30% in size
# Target sequence (P63096 whole entry, looked up): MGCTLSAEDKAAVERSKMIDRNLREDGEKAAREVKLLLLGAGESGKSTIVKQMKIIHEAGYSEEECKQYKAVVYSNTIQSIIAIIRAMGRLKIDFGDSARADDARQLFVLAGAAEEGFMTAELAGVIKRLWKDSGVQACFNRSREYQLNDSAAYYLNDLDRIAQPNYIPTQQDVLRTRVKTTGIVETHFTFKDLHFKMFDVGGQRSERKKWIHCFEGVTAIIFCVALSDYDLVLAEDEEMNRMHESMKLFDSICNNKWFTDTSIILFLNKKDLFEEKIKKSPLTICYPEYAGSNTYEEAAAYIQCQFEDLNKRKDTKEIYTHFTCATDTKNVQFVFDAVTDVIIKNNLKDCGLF
# Tau fibril FP: inhibitors of human tau fibril formation | P10636 | K18 P301L tau heparin fibrillization, Alexa594 FP, 6 h | Potency, µM (titrated, usually from 57.7 µM), without a hit: at the top dose activity, negative = inhibition, most hits filed as inhibitors | 280,000 compounds, 0.39% hits; note: nearly all actives have a fitted effect of over 55% in size
# Target sequence (P10636 561-689 P618L limits assumed): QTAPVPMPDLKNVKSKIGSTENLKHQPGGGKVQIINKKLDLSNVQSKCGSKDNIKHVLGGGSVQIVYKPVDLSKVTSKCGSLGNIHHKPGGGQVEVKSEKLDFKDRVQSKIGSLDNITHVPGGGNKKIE
#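 Compound effects on tau fibrillization are measured by Alexa 594 fluorescence polarization (ex 555, em 632 nm). K18 P301L tau is used at 15 uM with 0.24 uM labeled tracer, and 20 uM heparin induces aggregation over 6 hr at 37 C.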
# Tau fibril ThT: inhibitors of human tau fibril formation, thioflavin T binding; P10636; 270,000 compounds, 2.1% hits; recombinant tau K18 P301L, heparin-induced fibrillization, ThT fluorescence; Potency, µM (series often up to 57.4 µM), inactives show at the highest dose activity, negative = inhibition, usual class: inhibitors; note: nearly all actives have a fitted effect of over 55% in size
#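 Fibril formation assay: tau K18 P301L at 15 uM with trace Alexa 594 label, heparin inducer 20 uM, pH 7 sodium acetate buffer, 37 C for 6 hr; endpoint ThT signal.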
# TR SRC2 fluor cs: counter-screen for TRb-SRC2 inhibitors: fluorescence interference; TRb/SRC2 Texas Red total fluorescence interference; Potency, µM (titrated, usually from 106 µM), for inactives: at the highest dose fluorescence change, negative = quenching; 280,000 compounds, 0.29% hits; active = well fitted curve in either direction with a large enough effect; inconclusive = small, poorly fitted or top-dose-only effect
#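 Human TRβ ligand-binding domain (0.6 uM) and Texas Red SRC2 peptide (20 nM) in Tris buffer with 1 uM T3 and 5% DMSO were incubated with pinned compound for 5 hr at ambient temperature. Total fluorescence was computed as S + 2P (555/632 nm).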
# Tau fluor cs: counter-screen for tau fibril formation inhibitors. tau K18 P301L (four-repeat tau fragment) Alexa594 fluorescence, heparin fibrillization. Potency, µM (highest dose often 57.7 µM), for the others: top-dose activity change, negative = decrease. 280,000 compounds, 0.93% hits. AID 1463; note: nearly all actives have a fitted effect of over 55% in size
#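 Human K18 P301L tau (15 uM unlabeled plus 0.24 uM Alexa 594-labeled, final) in 100 mM sodium acetate pH 7 was mixed with compound and 20 uM heparin and incubated 6 hr at 37 C.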
# * = called active by the depositor; ? = inconclusive; nt = not tested or not shown; ! = repeats disagree; [ ] = another dose, or the depositor's remark. Unless noted, calls come from the whole dose curve; as a rule, active = well fitted curve in the direction sought with a large enough effect; inconclusive = small, poorly fitted or top-dose-only effect, or another doubt; inactive = no such curve, though single readings can be large; an effect the other way counts as inactive or inconclusive. Unless noted, % is set by controls: 0 for no effect and ±100 for the full control effect; potency is the fitted concentration of half-maximal effect.
SMILES,TRb SRC2 PPI,RGS12 GoLoco inh,Tau fibril FP,Tau fibril ThT,TR SRC2 fluor cs,Tau fluor cs
O=C(Nc1ccc(Br)cc1)c1ccc(F)c(S(=O)(=O)NC2CCCCCC2)c1,3.0%,nt,?,9.3%,-1.9%,?
Cc1c(C#N)c(O)n(C)c(=O)c1N=Nc1ccc(S(N)(=O)=O)cc1,0.8%,-10.9%,0.6%,3.98µM*,-2.8%,-10.4%
O=C(Nc1cccc(-c2csc(Nc3cccc(C(F)(F)F)c3)n2)c1)c1ccccc1,1.0%,-0.3%,-3.8%,?,-1.9%,8.91µM*[quencher]
CC[C@H](C)[C@H](NC(=O)[C@H](CC(C)C)NC(=O)[C@@H](N)CO)C(=O)NCC(=O)N[C@@H](CCCCN)C(=O)N[C@H](C(=O)O)C(C)C,-4.4%,nt,nt,nt,0.2%,nt
O=[N+]([O-])c1ccc(COc2cccc(CNc3ccc(F)cc3)c2)cc1,-0.7%,0.2%,11.8%,?,0.5%,?
CC1CCCC/C1=N\NC(=S)NCCc1ccccc1 (stereo unspecified),-14.8%,11.1%,3.4%,?,-1.5%,-15.3%
Cc1cc(C)c(NS(=O)(=O)c2ccc(-c3coc(C)n3)cc2)c(C)c1,2.2%,nt,2.5%,6.5%,0.0%,-3.2%
COc1ccc(NS(=O)(=O)c2ccc3c(c2)[C@H]2C=CC[C@H]2[C@@H](c2ccc(C(=O)O)cc2)N3)cc1,9.8%,nt,-17.4%,25.1µM*,-8.2%,?
COc1ccc(NS(=O)(=O)c2cccc(C(=O)N/N=C/c3cn(-c4ccccc4)nc3-c3ccc(OC)cc3)c2)cc1,-6.0%,18.4%,31.6µM*,?,-3.7%,?
CCN(CC)CC[n+]1ccc2c(C)c3[nH]c4ccc(O)cc4c3c(C)c2c1,nt,-0.1%[14.2 µM],nt,nt,nt,nt
COc1ccc(C2C(=O)N(C3CCCCC3)CC(=O)N2C2CCCC2)cc1 (stereo unspecified),0.5%,7.1%,-11.6%,-8.7%,-2.2%,-8.8%
COc1cc(C(=O)OCC(=O)c2c[nH]c3ccccc23)ccc1OCC(=O)N1CCOCC1,-4.4%,-19.8%,0.4%,?,-8.0%,?
NC(=O)CCn1c2ccccc2c2ccccc21,-4.3%,0.9%,4.6%,0.4%,-3.0%,5.0%
COc1ccc(-c2nc3cnc(Oc4cccc(Cl)c4)nc3n(CCC#N)c2=O)cc1,nt,-6.1%,nt,nt,nt,nt
N#Cc1cccc(-c2nccc(-n3ccnc3)n2)c1,nt,-3.2%,nt,nt,nt,nt
Nc1ccccc1S(=O)(=O)Nc1cccc2cccnc12,-5.9%,nt,nt,nt,1.7%,nt
CC1(C)c2ccccc2N2CC(=O)N(CC(N)=O)C21C (stereo unspecified),?,162.3%,?,?,50.1µM*[fluorescent],31.6µM*[fluorescent]
COc1ccc2c(c1)CCc1sc(NC(=O)c3ccco3)nc1-2,-0.3%,-4.9%,-6.0%,12.6µM*,-6.7%,14.1µM*[quencher]
O=C(CSc1nc2ccc(Cl)cc2[nH]1)Nc1ccc2c(c1)CCC2,-0.3%,nt,12.6µM*,?,-1.8%,?
N#C/C(=C\c1ccco1)C(=O)NCc1ccccc1,8.5%,8.8%,0.6%,16.9%,-0.1%,8.3%
Cc1ccc(-n2ncc3c(Nc4cccc(C(F)(F)F)c4)ncnc32)cc1C,?,nt,10µM*,14.5%,28.7%,?
CC(c1ccccc1)C(CC(=O)O)C(=O)NC1CCCCC1 (stereo unspecified),-2.4%,5.0%,-14.8%,0.8%,-0.7%,-5.8%
Nc1c(C(=O)Nc2ccccc2)c2nc3ccccc3nc2n1-c1ccc(O)cc1,-0.8%,26.8%,?,?,0.2%,14.1µM*[quencher]
O=CNc1ncn[nH]1,nt,3.1%[14.2 µM],nt,nt,nt,nt
N=C1N=C(N)c2cc3ccccc3cc21,3.3%,2.3%,nt,nt,-4.3%,nt
SMILES,TRb SRC2 PPI,RGS12 GoLoco inh,Tau fibril FP,Tau fibril ThT,TR SRC2 fluor cs,Tau fluor cs
CCN1C(=O)[C@H]2[C@H]3[C@H](O)[C@H](O)C/C(=N/O[C@@H](C)c4cn([C@H](CO)Cc5ccccc5)nn4)[C@@H]3CC[C@@H]2C1=O,-3.5%[11.2 µM],nt,0.6%[11.6 µM],-8.5%[11.5 µM],-1.9%[11.2 µM],-7.6%[11.6 µM]
COc1ccc(/C=C/C(=O)c2ccc(O)cc2O)cc1OC,-3.4%,0.8%,-13.8%,7.08µM*,0.0%,-17.8%
Cc1ccccc1OCC(=O)NCC(=O)N/N=C/c1cccc([N+](=O)[O-])c1,-0.7%,1.7%,2.3%,-12.0%,-2.6%,-1.8%
Cc1c(C#N)c(O)n(CCO)c(=O)c1N=Nc1ccc(S(N)(=O)=O)cc1,1.9%,-18.0%,0.6%,12.6µM*,-2.3%,-5.4%
CCOC(=O)c1c(NC(=O)COc2ccc(CC)cc2)sc2c1CCCC2,-1.9%,nt,-1.4%,-13.6%,-7.4%,-5.8%
O=C1C(Cl)=C(N2CCCCC2)C(=O)N1c1ccccc1Cl,-6.8%,-1.7%,20µM*,14.1µM*,-2.0%,?
O=C(Nc1ccc(F)cc1)c1nc(SCc2ccccc2F)ncc1Cl,-10.0%,nt,-12.1%,0.8%,-2.6%,-5.6%
Fc1ccccc1CN1CCCN(C(=S)Nc2cccc(Cl)c2)C1,-12.0%,-10.6%,31.6µM*,5.4%,0.7%,?
CCCCc1cc2c(cn1)=C(OC(=O)C1CCCC1)C(C)(OC(=O)CC)C(=O)C=2 (stereo unspecified),1.5%[11.2 µM],2.0%[14.2 µM],1.2%[11.6 µM],?,-2.2%[11.2 µM],-7.8%[11.6 µM]
O=C1C(Cl)=C(Nc2ccccc2O)C(=O)N1CCc1ccccc1,2.5%,19.7%,?,10µM*,-1.8%,?
COc1ccc2[nH]c3c(N4CCC(O)(c5cccc(C(F)(F)F)c5)CC4)ncnc3c2c1,3.1%,5.6%,13.3%,?,-3.6%,15.8µM*[quencher]
Cc1ccc(N=Nc2c(N)[nH]n3c(=O)cc(-c4ccccc4)nc23)cc1,-10.4%,2.7%,1.5%,3.16µM*,-5.7%,?
O=C(O)COc1cccc2c1CCC=C2CCO/N=C(\c1ccccc1)c1cccnc1,-0.9%,nt,nt,nt,-9.5%,nt
CNC(=O)c1c(NC(=O)Cc2coc3ccc(C)cc23)sc2c1CCCC2,-0.5%,nt,-4.6%,?,?,?
CCOC(=O)N1CCN([N+]([O-])=NOc2cc(O/N=[N+](\[O-])N(CC)CC)c([N+](=O)[O-])cc2[N+](=O)[O-])CC1,3.1%,nt,nt,nt,-2.1%,nt
Nc1[nH]n2c(=O)c3c(nc2c1N=Nc1ccccc1)CCCC3,5.6%,0.2%,0.9%,4.47µM*,-3.0%,?
O=C(OCn1ncc(Br)c(Br)c1=O)c1ccccc1Cl,-17.8%,-15.8%,?,8.91µM*,-2.2%,-20.1%
